Records with an inconclusive call do not appear. The source made the active and inactive calls. Calls come from the whole dose curve; as a rule, active = well fitted inhibition curve with a large enough effect in the repeat runs; inconclusive = weak or mixed curves; inactive = flat fitted curve, though single readings scatter.
Biological target: Cytochrome P450 2D6 (Homo sapiens) (UniProt P10635)
Experiment: Cytochrome P450 family 2 subfamily D member 6 (CYP2D6) small molecule antagonists: luciferase biochemical (cell-free) qHTS assay (AID 1645840); note: nearly all actives have a fitted effect of over 55% in size
Conditions: P450-Glo CYP2D6 enzyme, luciferin luminescence, 1 h; series mostly up to 57.4 µM; activity change, negative = inhibition: at the top concentration
Method: National Center for Advancing Translational Sciences [NCATS] Assay Overview: Cytochrome P450 (CYP) enzymes are membrane-bound hemeproteins that play a key role in metabolism of drugs and xenobiotics. Assaying the effect of chemicals on CYP isozymes is useful to minimize the adverse drug reactions and toxicities in drug development process. Chemical compounds were tested for their effect on CYP enzyme activities by using P450-Glo (TM) screening systems (Promega Corporation, Madison, WI). These systems provide a luminescent method containing proluciferin substrates and are converted to luciferin products by CYP isozymes. The luciferin products formed are detected with a luciferin detection reagent, and the amount of light produced is proportional to CYP activity. P450-Glo (TM) CYP2D6 screening system (Catalog. No. V9890) was used to detect the compounds that interfere in CYP2D6 activity.
Assay Protocol Summary: Two ul of enzyme-substrate mix was dispensed into medium binding white/solid 1536-well plates (Greiner Bio-One North America Inc., Monroe, NC) using a Flying Reagent Dispenser (FRD, Aurora Discovery, San Diego, CA). […] The assay plates were incubated at room temperature for 10 min. Then 2 ul of NADPH regeneration solution was added to each well of the assay plates using an FRD and incubated at room temperature for 1 h. The reaction was stopped by adding 4 ul of detection reagent using an FRD and after 20 min incubation at room temperature, the luminescence signal was measured using a ViewLux plate reader (Perkin Elmer, Shelton, CT). Data were expressed as relative luminescence units.
% is set by controls: 0 for no effect and ±100 for the full control effect; potency is the fitted concentration of half-maximal effect.

Cytochrome P450 2D6 (Homo sapiens), sequence (P10635 whole entry, looked up): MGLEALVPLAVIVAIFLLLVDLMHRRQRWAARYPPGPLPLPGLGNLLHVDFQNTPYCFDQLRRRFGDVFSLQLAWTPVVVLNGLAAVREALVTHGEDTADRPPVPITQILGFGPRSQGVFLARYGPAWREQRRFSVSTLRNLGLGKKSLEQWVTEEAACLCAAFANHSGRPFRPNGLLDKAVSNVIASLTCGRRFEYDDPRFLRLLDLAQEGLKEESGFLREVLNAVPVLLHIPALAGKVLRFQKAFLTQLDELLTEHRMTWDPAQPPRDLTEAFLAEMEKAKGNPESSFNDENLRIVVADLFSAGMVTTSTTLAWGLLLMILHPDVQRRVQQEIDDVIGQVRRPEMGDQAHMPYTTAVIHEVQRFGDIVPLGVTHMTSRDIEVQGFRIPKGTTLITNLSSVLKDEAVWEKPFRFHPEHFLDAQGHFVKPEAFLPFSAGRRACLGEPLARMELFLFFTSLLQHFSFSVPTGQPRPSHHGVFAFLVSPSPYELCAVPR

Compound	Potency	activity change, negative = inhibition
COc1ccccc1N1CCN(CCCCNC(=O)c2ccc(-c3cscn3)cc2)CC1	6.01 µM (active)	–
O=C(COCC(=O)N1CCN(C(c2ccccc2)c2ccccc2)CC1)Nc1ccc(Cl)cc1C(=O)O	–	-25.4% (inactive)
Cc1ccc(Cl)cc1N(CC(=O)Nc1c(F)cccc1F)S(C)(=O)=O	–	0.0076% (inactive)
CC(=O)Nc1cccc2c1c(Sc1ccc(Cl)cc1)c(C)n2CC(=O)O	–	6.71% (inactive)
Cc1ccccc1NC(=O)Nc1ccc(CN2C(=O)N([C@@H](CC(C)C)C(=O)N[C@@H](CC(=O)O)c3ccccc3)C(=O)C2(C)C)cc1	–	-1.21% (inactive)
COc1ccc(-c2ccn(CC[C@](C)(C(=O)NO)S(C)(=O)=O)c(=O)c2)c(F)c1	–	28.3% (inactive)
O=[N+]([O-])c1cc(Cl)ccc1S(=O)(=O)N1CCN(Cc2ccccc2)CC1	0.756 µM (active)	–
Cc1onc(-c2ccccc2Cl)c1C(=O)N(C)c1ccc(Cl)cc1	–	-1.39% (inactive)
N#Cc1cc(-c2n[nH]c(-c3ccncc3)n2)ccn1	–	-17.6% (inactive)
O=C(NC1CCN(CC(F)(F)F)CC1)c1ccc(-c2cccc(F)c2)nc1	–	11.5% (inactive)
Oc1ccc(CC2NCCc3cc(O)c(O)cc32)cc1 (stereo not given)	–	-9.53% (inactive)
COc1ccc(N2CCN(CCCNC(=O)Cn3c(=O)c4cccn4c4c(C)ccnc43)CC2)cc1	–	0.328% (inactive)
CCCN1CCC[C@@H](c2cccc(S(C)(=O)=O)c2)C1	15.1 µM (active)	–
COC(=O)[C@H](Cc1ccc([N+](=O)[O-])cc1)NC(=O)c1cccc2ccccc12	2.13 µM (active)	–
O=C(O)Cn1nnc(-c2ccc(CN(CCCCOc3ccc(CN4CCCC4)cc3)CCc3ccccc3)cc2)n1	12 µM (active)	–
O=C(O)c1cc(C(F)(F)F)ccc1N1CC[C@H](OCc2ccccn2)C1	–	0.19% (inactive)
CN(C)c1ccc(C2O[C@@H](c3ccccc3)C[C@H](c3ccccc3)O2)cc1 (stereo not given in full)	–	6.05% (inactive)
COc1cccc(OC)c1-c1ccc(C[C@H](NC(=O)c2c(Cl)cccc2Cl)C(=O)O)cc1	–	5.27% (inactive)
CCCN(CCN1CCN(c2ccccc2OC)CC1)C1CCc2ncsc2C1 (stereo not given)	1.9 µM (active)	–
CC1(C)[C@H]2C[C@H](C/C=C\CCCC(=O)O)[C@@H](NC(=O)c3csc4ccc(O)cc34)[C@@H]1C2	–	-13.1% (inactive)

Compound	Potency	activity change, negative = inhibition
CCOc1ncc(S(=O)(=O)N2CCN(CC)CC2)cc1-c1nc2c(CC)n(CCOC)nc2c(=O)[nH]1	–	7.91% (inactive)
O=C(O)[C@H](Cc1ccccc1)Oc1ccc(-c2ccccc2)cc1	–	4.73% (inactive)
CCC(C)C(N)C(=O)NCCN1CCOCC1 (stereo not given)	–	-0.554% (inactive)
COC(=O)C(CC1CCCC1)c1ccc(S(C)(=O)=O)cc1 (stereo not given)	12 µM (active)	–
CCOc1ccc(-c2cc(NC(=O)c3c(F)cccc3F)c(C(=O)O)s2)cc1	7.56 µM (active)	–
CCNC(=O)OC1CCN(c2nncc3cc(OC)c(OC)cc23)CC1	16.9 µM (active)	–
N[C@@H](CCNCc1ccc(Cl)cc1)C(=O)N1CCCCC1	10.7 µM (active)	–
Cc1ccc2[nH]c(=O)c(C3=NN(C(=O)CCC(=O)O)C(c4ccc(Br)cc4)C3)c(-c3ccccc3)c2c1 (stereo not given)	–	-1.11% (inactive)
COc1ccc(NC(=O)c2ccc(-c3ccc(C(N)=O)cc3C)cc2)cc1N1CCN(C)CC1	–	3.74% (inactive)
COc1ccc(-n2[nH]c3c(cnc4ccccc43)c2=O)cc1	–	-3.24% (inactive)
CCOC(=O)C1=C(N)Oc2ccc(Cl)cc2C1C(C#N)C(=O)OCC (stereo not given)	16.9 µM (active)	–
Cc1c(C)c(NCC(=O)N(C)C2CCN(Cc3ccc(C(N)=O)cc3)CC2)c(C)c(C)c1N	21.3 µM (active)	–
Nc1ncnc2c1c(COc1cccc(Cl)c1)nn2C1CCOCC1	–	-21.9% (inactive)
Cc1cc(OCCN2CCOCC2)nn1-c1ccc2ccccc2c1	5.35 µM (active)	–
CNC(=O)c1ccc2c(c1)CCO[C@H]2CCN1CCN(c2ccc(C(N)=O)cc2)CC1	–	9.45% (inactive)
Cc1ccc(COC(=O)N2CC[C@@H](CNc3ncccn3)[C@@H](F)C2)cc1	16.9 µM (active)	–
Cc1ccccc1-n1nc(-c2c(-c3ccc(F)cc3)nn3c2NC[C@@H](CO)C3)ccc1=O	–	0.587% (inactive)
Nc1ncnc2c1C(=O)N(c1ccc(C3CCC(CC(=O)O)CC3)cc1)CCO2 (stereo not given)	–	3.48% (inactive)
N#Cc1cccc(-c2nc(-c3cccnc3)no2)c1	2.62 µM (active)	–
Nc1nc(COC(=O)c2ccc([N+](=O)[O-])cc2)nc(Nc2ccccc2)n1	–	-18.2% (inactive)

From PubChem BioAssay (NCATS)
